From PubChem BioAssay come the findings set out here.

Where “and” joins values, the source holds several entries; their conditions need not be identical. Identical values can stand only once. For some of these results: Potency and affinity values are given separately. Calls of active or inactive are those of the source. Unless noted, no stated cut-off is given here; in the data, active means parasite load remaining mostly below about 12% (no sharp cut-off); inactive means mostly above about 10%.

Assay [1] in a line: blockers of polyQ-driven CASP3 activation – cell-based (AID 1583). The conditions noted are these: polyglutamine-induced caspase-3 activation, cell assay; stronger effect = higher value;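 tested at 10 µM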.
The nature of assay [2]: yeast 75Q aggregation reduction – 75Q-TubU reporter (AID 1593). To be noted: Yeast 75Q polyglutamine aggregation reporter.
A short description of assay [3]: restoration of touch response, mutant HTT neurons – whole organism, C. elegans mechanosensory neurons, N-terminal huntingtin (AID 1599). The conditions noted are these: C. elegans polyQ-huntingtin mechanosensory neurons, stronger effect = higher value.
Assay [4] in a line: blockers of cytochrome c efflux from mitochondria – biochemical, purified mitochondria (AID 1603).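 Further: mouse liver mitochondria challenged with calcium chloride; signal normalized to the plate average as 100%.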 To be noted: stronger effect = lower value.
A short description of assay [5]: polyglutamine aggregate formation blockers (AID 1604). The conditions noted are these: polyglutamine-induced protein aggregation inhibition assay; stronger effect = higher value; tested at 2.5 µM.
Assay [6] is described as follows: glutamate transport activators, MN-1 cells, MN-1 cell line (AID 1612).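 Further: tested at 1 µM final; 0% = mean of DMSO vehicle wells on each plate; positive means more glutamate uptake than control and negative means less.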 To be noted: MN-1 motor neuron cells, stronger effect = higher value.
Assay [7] in a line: GFP-Q80 aggregate reduction, neuronal-like cells, cell-based, NGF-treated PC12, GFPQ80 (AID 1614).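 Further: lower means fewer inclusions and 0 means no inclusions at all.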 The conditions noted are these: PC12 NGF-treated GFP-polyQ80 inclusion reduction.
Assay [8] can be described thus: 75Q-TubH aggregate inhibition, S. cerevisiae, yeast (AID 1616). To be noted: S. cerevisiae 75Q-TubH polyglutamine aggregation suppression; stronger effect = higher value.
Assay [9] in a line: P. berghei load reduction in hepatocytes – cell-based, HepG2, luciferase luminescence, HepG2 viability, primary screen (AID 624349).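 Further: 100% = mean of DMSO negative control wells on the same plate.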 To be noted: P. berghei liver stage in HepG2, luciferase luminescence, concentration not given here; parasite load remaining: stronger effect = lower value; viability: measured here: HepG2 viability without parasites.
Assay [10] concerns the target 6-phosphogluconate dehydrogenase, decarboxylating (Homo sapiens) (UniProt P52209). The assay is described as follows: inhibition of human phosphogluconate dehydrogenase – biochemical, recombinant enzyme, NADPH absorbance, primary screen (AID 1159550;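 active means at least 20% inhibition of 6-phosphogluconate dehydrogenase activity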). To be noted: recombinant 6PGD, NADPH absorbance 341 nm; at 10 µM; stronger effect = higher value.
The nature of assay [11]: EMT-state selective cytotoxicity in co-culture – imaging, PC-3E GFP, TEM4-18 mCherry, primary screen (AID 1345086;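 active means compounds killing one labelled cell type while sparing the other, by normalised counts and ratio limits, not self-fluorescent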;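 on all read-outs here: cells exposed to compound for 72 h before imaging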;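 on red/green cell ratio (normalised): normalised mesenchymal count divided by normalised epithelial count so high means epithelial killing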). The conditions noted are these: PC-3E GFP / TEM4-18 mCherry co-culture, imaging cell counts, at 1 µM; for red/green cell ratio (normalised): actives lie on both sides, counts scaled to control wells, 1 = unselective.
A short description of assay [12]: viability loss with induced miR-34 in A549 – imaging, A549 dox-inducible miR-34, nuclei and caspase counts, primary screen (AID 1347080;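 active means compounds whose cell count with miR-34 switched on is under 0.7 times the count with it off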). The conditions noted are these: A549 miR-34 inducible, Hoechst nuclei count, 48 h.
The target in assay [13] is NAD(+) hydrolase SARM1 (Homo sapiens) (UniProt Q6SZW1). Put plainly: blocking NAD cleavage by SARM1 SAM-TIR – cell lysate, NAD-Glo luminescence (AID 1508614;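 active means compound whose remaining NAD level is above about 45 nM, limit read from the data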). To be noted: SAM-TIR HEK293T lysate NADase, at 1 µM, stronger effect = higher value.
Assay [14] can be described thus: compounds altering viability of human ES cells (AID 493140; call rule not given here;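 further: cells exposed to compounds for four days before counting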). To be noted: human embryonic stem cell survival screen; stronger effect = higher value.
Assay [15] deals with Mitogen-activated protein kinase 7 (Homo sapiens) (UniProt Q13164). Put plainly: Gal4-ERK5 driven luciferase induction – cell-based, HTS, primary screen (AID 1508626;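 active means luciferase signal above three times the same-plate solvent-only control wells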;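 further: luciferase driven by Gal4-ERK5 fusion binding five Gal4 sites before minimal TATA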). The conditions noted are these: HeLa Gal4-ERK5 transactivation, 18 h, at 5 µM, stronger effect = higher value.
Assay [16] in a line: MELAS cybrid and Rieske KO viability enhancers – cell-based, MELAS cybrids, Rieske KO mouse fibroblasts, CellTiter-Glo, primary screen (AID 1508586;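 active means mean z-score across replicates of 1.96 or higher in either the MELAS or the Rieske mutant cell line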;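 further: z relative to plate mean and SD of compound and empty wells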). The conditions noted are these: low glucose.
Assay [17] is described as follows: galactose survival enhancers in mitochondrial complex I cybrids – cell-based, galactose medium, ATP luminescence, primary screen (AID 1645843;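 active means z-score of at least 1.8 in each of two replicates, scored against plate mean and spread of sample wells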;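 further: positive z means more ATP and so rescue of galactose-driven cybrid death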). The conditions noted are these: complex I mutant cybrid cells, 72 h, stronger effect = higher value.
Where [18] appears, read: measured here: epithelial PC-3E GFP cell survival.
[19] abbreviates: measured here: mesenchymal TEM4-18 mCherry cell survival.
[20] abbreviates: stronger effect = lower value, cell number ratio, induced over uninduced.
Setting [21] is: measured here: relative caspase fold change +Dox/-Dox.
The mark [22] stands for this setting: measured here: total cells with miR-34 induction, stronger effect = lower value.
Where [23] appears, read: measured here: total cells without miR-34 induction.

Sequence of Mitogen-activated protein kinase 7 (Homo sapiens) (Q13164 whole entry, looked up, the tested form may be a part): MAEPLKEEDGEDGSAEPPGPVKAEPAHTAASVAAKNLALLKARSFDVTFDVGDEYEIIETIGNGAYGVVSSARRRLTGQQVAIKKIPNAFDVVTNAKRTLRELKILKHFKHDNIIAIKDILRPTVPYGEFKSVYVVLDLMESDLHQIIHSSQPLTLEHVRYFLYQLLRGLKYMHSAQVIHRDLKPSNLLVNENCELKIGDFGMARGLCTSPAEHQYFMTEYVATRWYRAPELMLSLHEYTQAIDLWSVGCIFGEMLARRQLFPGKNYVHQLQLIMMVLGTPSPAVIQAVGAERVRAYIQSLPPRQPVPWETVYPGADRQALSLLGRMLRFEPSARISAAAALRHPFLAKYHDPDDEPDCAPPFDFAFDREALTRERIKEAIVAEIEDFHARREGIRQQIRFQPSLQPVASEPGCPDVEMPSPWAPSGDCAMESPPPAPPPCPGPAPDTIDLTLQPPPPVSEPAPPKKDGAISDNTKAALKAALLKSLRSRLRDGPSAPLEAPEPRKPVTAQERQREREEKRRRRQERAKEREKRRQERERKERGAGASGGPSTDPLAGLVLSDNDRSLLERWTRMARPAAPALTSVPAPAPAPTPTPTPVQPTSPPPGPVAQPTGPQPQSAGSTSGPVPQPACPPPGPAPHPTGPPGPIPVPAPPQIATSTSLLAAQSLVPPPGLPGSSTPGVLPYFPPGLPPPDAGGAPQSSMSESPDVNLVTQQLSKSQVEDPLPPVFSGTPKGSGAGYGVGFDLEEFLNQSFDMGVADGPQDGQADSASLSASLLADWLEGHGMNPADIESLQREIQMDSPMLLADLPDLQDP
Sequence of NAD(+) hydrolase SARM1 (Homo sapiens) (Q6SZW1 whole entry, looked up): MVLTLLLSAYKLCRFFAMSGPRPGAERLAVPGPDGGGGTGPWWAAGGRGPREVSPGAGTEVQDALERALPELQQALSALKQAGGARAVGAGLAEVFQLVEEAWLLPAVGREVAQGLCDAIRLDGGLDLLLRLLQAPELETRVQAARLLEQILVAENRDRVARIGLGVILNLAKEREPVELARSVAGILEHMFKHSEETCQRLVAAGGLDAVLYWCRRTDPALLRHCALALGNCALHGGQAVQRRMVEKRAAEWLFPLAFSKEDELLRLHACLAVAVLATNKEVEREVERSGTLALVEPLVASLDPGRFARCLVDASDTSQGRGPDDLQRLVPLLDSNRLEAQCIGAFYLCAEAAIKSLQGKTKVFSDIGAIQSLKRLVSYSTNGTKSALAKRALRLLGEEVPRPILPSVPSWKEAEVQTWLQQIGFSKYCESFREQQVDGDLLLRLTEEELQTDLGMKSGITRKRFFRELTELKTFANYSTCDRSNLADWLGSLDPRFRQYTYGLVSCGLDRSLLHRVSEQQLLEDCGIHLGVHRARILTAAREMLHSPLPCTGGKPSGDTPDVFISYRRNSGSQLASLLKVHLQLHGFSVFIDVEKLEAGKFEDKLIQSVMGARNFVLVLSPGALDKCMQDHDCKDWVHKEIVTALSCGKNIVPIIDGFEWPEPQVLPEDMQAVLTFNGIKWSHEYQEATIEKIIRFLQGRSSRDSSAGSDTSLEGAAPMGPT
Sequence of 6-phosphogluconate dehydrogenase, decarboxylating (Homo sapiens) (P52209 whole entry, looked up): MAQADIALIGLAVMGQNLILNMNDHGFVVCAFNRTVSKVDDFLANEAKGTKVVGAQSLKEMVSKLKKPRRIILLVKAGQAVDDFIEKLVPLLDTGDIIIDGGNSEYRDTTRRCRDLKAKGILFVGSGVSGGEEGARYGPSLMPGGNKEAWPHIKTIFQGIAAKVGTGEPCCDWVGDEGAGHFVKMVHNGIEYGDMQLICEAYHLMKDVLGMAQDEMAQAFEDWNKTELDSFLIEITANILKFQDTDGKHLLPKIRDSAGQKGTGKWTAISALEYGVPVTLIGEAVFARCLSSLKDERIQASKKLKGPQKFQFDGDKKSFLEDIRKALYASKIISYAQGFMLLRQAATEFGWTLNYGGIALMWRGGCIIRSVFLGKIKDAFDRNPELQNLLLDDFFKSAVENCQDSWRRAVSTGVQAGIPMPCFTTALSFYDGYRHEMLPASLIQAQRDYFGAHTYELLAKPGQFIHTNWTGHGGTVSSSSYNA

For `O=C(O)CN(CCN(CC(=O)O)CC(=O)O)CC(=O)O`, the inhibition in assay [1] is 13.2%; in assay [10], 8.13% (inactive). Further, the score in assay [2] worked out at 1.69. Besides, in assay [3], the rescue above control was -6.51. For the same compound, in assay [4], the cytochrome c release ratio worked out at 0.54. Besides, the inhibition of aggregation in [5] is 72.4%. In addition, in assay [6], the glutamate uptake change was -23.4%. In addition, in assay [7], the inclusion score amounted to 1.5. Moreover, in assay [8], the aggregation suppression score amounted to 1.43. Further, the parasite load remaining in [9] was 74.6% (inactive) and 69.8% (inactive). Further, the viability in assay [9] was 73.4% and 97.7%. The red/green cell ratio (normalised) in assay [11] was 1.05 (inactive) and 0.92 (inactive). Also, the normalised cell number in assay [11] (setting [18]) is 1.05 and 1.23; in assay [11] (setting [19]), 1.11 and 1.13. Moreover, the fold change in assay [12] (setting [20]) was 0.899 (inactive); in assay [12] (setting [21]), 3.42. In addition, the results for the cell count in assay [12] (setting [22]) and in [12] (setting [23]) were 11600 and 12900, respectively. For the same compound, the remaining NAD in assay [13] was 10 nM (inactive).

On to `Cc1[nH]ccc2c1[nH]c1cc(=O)ccc12`, for which the survival in assay [14] is 3 (inactive). For the same compound, in assay [9], the parasite load remaining is 74.5% (inactive) and 99.2% (inactive) and 81.5% (inactive). The viability in assay [9] was 88.4% and 65.9% and 69.9%. The inhibition in assay [10] is 8.86% (inactive). For the same compound, in assay [11], the red/green cell ratio (normalised) is 0.84 (inactive). The normalised cell number stood at 1 in assay [11] (setting [18]) and 0.83 in [11] (setting [19]). In addition, the fold change in assay [12] (setting [20]) is 0.837 (inactive); in assay [12] (setting [21]), 1.33. Also, the cell count in assay [12] (setting [22]) came out at 6490; in assay [12] (setting [23]), 7750. Moreover, the luciferase signal in assay [15] is 76 AU (inactive).

For `O=C1NS(=O)(=O)c2ccccc21`, the inhibition in assay [1] was 13.8%; in assay [10], 10.4% (inactive). Also, the score in assay [2] came to 0.92. Further, the rescue above control in assay [3] was -8.57. The cytochrome c release ratio in [4] came out at 0.95. Also, the inhibition of aggregation in assay [5] was 78.3%. Moreover, the glutamate uptake change in assay [6] turned out to be 6.02%. Besides, the inclusion score in assay [7] turned out to be 2. Also, in assay [8], the aggregation suppression score was 1.22. The parasite load remaining in assay [9] is 95.1% (inactive) and 37.4% (inactive). The viability in [9] was 71.8% and 92.3%. Also, in assay [11], the red/green cell ratio (normalised) is 1.14 (inactive). Further, the figures for the normalised cell number in assay [11] (setting [18]) and in [11] (setting [19]) were 1.03 and 1.17, respectively. The remaining NAD in assay [13] was 10 nM (inactive). Also, the luciferase signal in [15] was 40 AU (inactive).

As for `CN1CC(=O)N=C1N`, the inhibition in [1] was -27.2%; in assay [10], 10.8% (inactive). In assay [2], this compound showed a score of 1.33. Further, the rescue above control in assay [3] was -3.62. Moreover, in [4], the cytochrome c release ratio came out at 0.51. The inhibition of aggregation in [5] is 97.4%. Also, the glutamate uptake change in [6] came out at 32%. In addition, the inclusion score in assay [7] was 2. The aggregation suppression score in assay [8] is 1.7. In [11], the red/green cell ratio (normalised) is 1.04 (inactive). In addition, the values for the normalised cell number in [11] (setting [18]) and in assay [11] (setting [19]) were 0.96 and 1, respectively. In [13], the remaining NAD was 10 nM (inactive). Further, the luciferase signal in [15] was 68 AU (inactive).

On to `C=Cc1c(C)/c2[n-]/c1=C\c1[n-]c(c(CC)c1C)/C=c1\[n-]c3c(c1C)C(=O)C(C(=O)[O-])C=3c1[n-]c(c(C)c1CCC(=O)[O-])\C=2.[Cu].[Na+].[Na+]` (stereo not given), for which the parasite load remaining in assay [9] was 101% (inactive) and 38.1% (inactive). Also, in [9], the viability is 71.3% and 170%. For the same compound, in [10], the inhibition is 37.8% (active). Moreover, the red/green cell ratio (normalised) in assay [11] is 0.85 (inactive). In addition, the normalised cell number in [11] (setting [18]) amounted to 1.03; in [11] (setting [19]) it was 0.87. Moreover, the fold change in assay [12] (setting [20]) is 0.937 (inactive); in [12] (setting [21]), 2.82. Also, the cell count is 11500 in assay [12] (setting [22]) and 12300 in assay [12] (setting [23]).

In the case of `CC(C)c1nc(N(C)S(C)(=O)=O)nc(-c2ccc(F)cc2)c1/C=C/[C@@H](O)C[C@@H](O)CC(=O)O`, in assay [9], the parasite load remaining is 73.5% (inactive) and 60.1% (inactive). In addition, in assay [9], the viability is 86.4% and 101%. Moreover, the inhibition in [10] was 1.44% (inactive). For the same compound, the red/green cell ratio (normalised) in assay [11] was 0.94 (inactive). Also, the normalised cell number in assay [11] (setting [18]) came to 1.08; in [11] (setting [19]) it was 1.02. Further, the fold change in assay [12] (setting [20]) is 0.858 (inactive); in assay [12] (setting [21]) it was 2.33. Further, the cell count worked out at 12000 in assay [12] (setting [22]) and 13900 in [12] (setting [23]). Further, the remaining NAD in [13] is 10 nM (inactive). In [15], the luciferase signal is 48 AU (inactive).

`CCCCC(=O)Oc1ccccc1C(=O)O`: the inhibition in [10] is 18.3% (inactive). The red/green cell ratio (normalised) in assay [11] is 0.89 (inactive). Also, the normalised cell number in assay [11] (setting [18]) is 1.25; in assay [11] (setting [19]) it was 1.11. For the same compound, the results for the fold change in assay [12] (setting [20]) and in [12] (setting [21]) were 0.935 (inactive) and 0.938, respectively. Moreover, the cell count in assay [12] (setting [22]) was 5290; in assay [12] (setting [23]), 5650. Further, the luciferase signal in assay [15] is 56 AU (inactive).

With `COc1cc2ccc(=O)oc2cc1O`, the inhibition in [1] was -26.2%; in assay [10] it was -1.14% (inactive). The compound also registered a score in assay [2] of 1.15. In [3], this compound yielded a rescue above control of 11.4. For the same compound, in [4], the cytochrome c release ratio was 0.77. For the same compound, the inhibition of aggregation in assay [5] was determined as 0%. Besides, the glutamate uptake change in assay [6] came to 13.8%. In assay [7], this compound returned an inclusion score of 2. The compound also registered an aggregation suppression score in [8] of 1.62. In addition, in assay [14], the survival was 12.4 (inactive). Besides, the parasite load remaining in assay [9] was 104% (inactive) and 103% (inactive). Further, the viability in assay [9] was 106% and 66.2%. The red/green cell ratio (normalised) in [11] is 1.11 (inactive). The normalised cell number in assay [11] (setting [18]) turned out to be 0.86; in [11] (setting [19]), 0.96. Besides, the fold change in assay [12] (setting [20]) was 0.946 (inactive); in assay [12] (setting [21]), 1.18. The cell count was determined as 8620 in [12] (setting [22]) and 9110 in assay [12] (setting [23]). For the same compound, the luciferase signal in [15] was 40 AU (inactive).

As to `CCCCN1CCCCC1C(=O)Nc1c(C)cccc1C` (stereo not given), the inhibition in assay [1] was 17%; in [10], 3.83% (inactive). Moreover, in assay [2], the score is 1.42. Further, the rescue above control in [3] was -7.52. For the same compound, the cytochrome c release ratio in assay [4] amounted to 0.81. The inhibition of aggregation in [5] was -27.4%. In addition, the glutamate uptake change in assay [6] is 1.83%. In [7], the inclusion score worked out at 2. The compound also showed an aggregation suppression score in assay [8] of 1.3. Further, the survival in assay [14] is 10.1 (inactive). Besides, in assay [11], the red/green cell ratio (normalised) was 1.17 (inactive). The values for the normalised cell number in assay [11] (setting [18]) and in [11] (setting [19]) were 1.13 and 1.33, respectively. The z-score is -0.429 (inactive) and 0.622 (inactive) and -0.162 (inactive) in assay [16] (MELAS cybrid survival, CellTiter-Glo 48 h, stronger effect = higher value); -0.124 and 0.613 and -0.528 in assay [16] (Rieske KO mouse fibroblast survival, CellTiter-Glo 72 h); 0.545 (inactive) in [17]. Besides, the remaining NAD in assay [13] was 10 nM (inactive). For the same compound, the luciferase signal in [15] is 68 AU (inactive).
